Results filed as inconclusive are left out. A structure can be active in one record and inactive in another. The source made the active and inactive calls. Unless noted, the call rests on the fitted dose curve.

Test [1] is described as follows: Nuclear factor erythroid 2-related factor 2/antioxidant responsive element (Nrf2/ARE) small molecule agonists: qHTS cell viability counter screen in human keratinocytes (AID 1919968; active means well fitted curve in the direction sought with a large enough effect in the repeat runs; an effect the other way counts as inactive or inconclusive; further: nearly all actives have a fitted effect of over 55% in size). In a few lines: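 KeratinoSens cells (HaCaT keratinocytes stably carrying an ARE-luciferase reporter) were seeded at 1,500 cells/well and rested 5 h at 37 C/5% CO2. They were then exposed to compounds in DMSO for 23 h. Viability was read by CellTiter-Fluor fluorescence after 1 h.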

Test [2] is described as follows: Nuclear factor erythroid 2-related factor 2/antioxidant responsive element (Nrf2/ARE) small molecule agonists: luciferase reporter gene qHTS assay in human keratinocytes (AID 1919969; further: nearly all actives have a fitted effect of over 35% in size; further: potency means the concentration at half of the fitted maximal effect). (Reporter assays use an easily measured gene product as a stand-in for the process of interest.)
A short description of test [3]: G protein-coupled receptor (GPCR) small molecule agonists, calcium flux assay: HEK293 wild type cell line counter screen (AID 1920065). In a few lines: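 Cells were plated and cultured 18 h at 37 C/5% CO2, then loaded with calcium dye for 1 h at 37 C. Compounds in DMSO were pin-transferred in agonist mode, and fluorescence (Ex/Em 480/540) was read kinetically for 3 min at 1 s intervals.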

Test [4] can be described thus: p53 small molecule agonists, cell-based qHTS assay with human liver microsomes (AID 1963577). A digest of the protocol:
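p53RE-bla cells, 4,000/well, compound added after 5 h, with human liver microsomes 0.5 mg/mL and NADPH 0.5 mg/mL final; 16 h at 37 C, then LiveBLAzer 2 h RT, fluorescence.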

The nature of test [5]: p53 small molecule agonists, cell-based qHTS assay with rat liver microsomes (AID 1963578). A digest of the protocol:
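p53RE-bla cells, 4,000/well, pre-incubated 5 h, then given compounds plus rat liver microsomes (0.5 mg/mL final) and NADPH (0.5 mg/mL final). Incubation 16 h at 37 C; beta-lactamase reporter read by LiveBLAzer fluorescence after 2 h at room temperature.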

A short description of test [6]: p53 small molecule agonists, cell-based qHTS assay with human liver microsomes: qHTS cell viability counter screen (AID 1963579). Further: nearly all actives have a fitted effect of over 45% in size. A digest of the protocol: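 p53RE-bla cells, 4,000/well, dosed 5 hours after plating, with human liver microsomes (0.5 mg/mL final) plus NADPH (0.5 mg/mL final), 16 hours at 37 C. Viability read as CellTiter-Glo luminescence after 30 min at room temperature.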
A general note: Quantitative high-throughput screening tests each substance at several concentrations.

Test [7] in a line: p53 small molecule agonists, cell-based qHTS assay with rat liver microsomes: qHTS cell viability counter screen (AID 1963580). Further: nearly all actives have a fitted effect of over 45% in size. In a few lines:
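p53RE-bla HCT-116 cells were exposed 16 h at 37 C to compounds with rat liver microsomes (0.5 mg/mL) and NADPH (0.5 mg/mL). Viability was measured in the same wells as ATP content by CellTiter-Glo luminescence.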

A short description of test [8]: p53 small molecule agonists, cell-based qHTS assay: qHTS cell viability counter screen (AID 1963581). Further: nearly all actives have a fitted effect of over 45% in size. A digest of the protocol: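 p53RE-bla HCT-116 cells were exposed to compounds for 16 h at 37 C; after the beta-lactamase FRET read in the same wells, CellTiter-Glo was added and luminescence (intracellular ATP) read after 30 min at room temperature.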
Test [9] can be described thus: cAMP Responsive Elements (CRE) small molecule agonists, cell-based qHTS assay (AID 1963590). In a few lines: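 CRE-bla HEK 293T cells in DMEM with 10% dialyzed FBS, NEAA, pyruvate and 25 mM HEPES were plated 18 h at 37 C/5% CO2, then exposed to compounds in DMSO for 3 h before LiveBLAzer B/G FRET substrate addition.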
The nature of test [10]: cAMP Responsive Elements (CRE) small molecule antagonists, cell-based qHTS assay (AID 1963591; active means well fitted inhibition curve with a large enough effect in the signal ratio in the repeat runs, not every such curve was filed as active; the % refers to the signal ratio). In a few lines:
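CRE-bla HEK293T cells were plated 18 h at 37 °C/5% CO2, pinned with compound in DMSO, then stimulated with NKH477 at 0.25 uM final for 3 h. LiveBLAzer B/G FRET substrate was added and plates incubated 2 h at room temperature.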

Test [11] has as its target Beta-2 adrenergic receptor (Homo sapiens) (UniProt P07550). The test can be described thus: Adrenergic beta2 receptor (ADRB2) small molecule antagonists, cell-based qHTS assay (AID 1963592). Further: series mostly up to about 92 µM; nearly all actives have a fitted effect of over 50% in size. A digest of the protocol:
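Cells (CHO, stable ADRB2 overexpression) incubated 18-20hr at 37C; compounds added from DMSO; agonist mix (1nM isoproterenol, 100uM IBMX, 25uM Ro-20-1724) added; 0.5hr RT; d2-cAMP and anti-cAMP-cryptate added; 1hr RT; 665/615 nm read.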

The target is the same in test [12]. Nature of the test: Adrenergic beta2 receptor (ADRB2) small molecule agonists, cell-based qHTS assay (AID 1963593).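 Further: CHO cells stably overexpressing human ADRB2.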 A digest of the protocol:
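CHO cells stably over-expressing ADRB2 were plated overnight at 37C, then dosed with compounds plus a stimulation mix containing 100uM IBMX and 25uM Ro-20-1724 for 0.5hr at room temperature. cAMP was measured by HTRF competition, 1hr.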

In test [13] the target is D(2) dopamine receptor (Homo sapiens) (UniProt P14416). The test can be described thus: Dopamine D2 receptor (DRD2) small molecule agonists, cell-based qHTS assay (AID 1963594). Further: nearly all actives have a fitted effect of over 35% in size. In a few lines: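 HEK293 cells stably expressing human DRD2, pre-treated with PDE inhibitor Ro20-1724 (0.1 mM final) and compound 10 min at room temperature, then stimulated with NKH477 (200nM […]) for 30 min. cAMP read by HTRF (665/620 nm).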

Test [14] shares this target. The test can be described thus: Dopamine D2 receptor (DRD2) small molecule antagonists, cell-based qHTS assay (AID 1963595; active means well fitted inhibition curve with a large enough effect in the signal ratio in the repeat runs, with a control signal flat; the % refers to the signal ratio). In a few lines: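 Human DRD2 antagonist qHTS measuring cAMP by HTRF. The cells are exposed to compound for 10 min, then to NKH477 (200 nM) and quinpirole (12 nM) for 30 min at RT, with Ro20-1724 (0.1 mM) present throughout.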
A short description of test [15]: p53 small molecule agonists, cell-based qHTS assay (AID 1963582; active means well fitted activation curve with a large enough effect in the signal ratio in the repeat runs, not every such curve was filed as active; the % refers to the signal ratio). A digest of the protocol:
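p53RE-bla beta-lactamase reporter cells rested 5 h at 37 C/5% CO2, then received compounds in DMSO by pin transfer and were incubated 16 h at 37 C. LiveBLAzer B/G FRET substrate was loaded for 2 h at room temperature before fluorescence reading.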

The target in test [16] is 5-hydroxytryptamine receptor 2A (Homo sapiens) (UniProt P28223). Nature of the test: 5-hydroxytryptamine receptor 2A (HTR2A) small molecule agonists, cell-based qHTS assay (AID 1963587). Further: nearly all actives have a fitted effect of over 30% in size. In a few lines: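 CHO cells stably expressing human HTR2A, plated 18 h, loaded with calcium dye 1 h at 37 C. Agonist mode: compounds added and intracellular calcium fluorescence recorded kinetically for 2 min at 1 sec intervals.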

The target of test [17] is Muscarinic acetylcholine receptor M1 (Homo sapiens) (UniProt P11229). Nature of the test: Cholinergic receptor muscarinic 1 (CHRM1) small molecule antagonists, cell-based qHTS assay (AID 1963588). Further: nearly all actives have a fitted effect of over 40% in size. In a few lines: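 CHRM1-CHO calcium-flux assay, antagonist mode. Cells were seeded 18 h, dye-loaded 1 h at 37 C and given compound for 5 min at RT, then acetylcholine was added at 50nM. FDSS fluorescence was read 3 min; 15 concentrations, three runs.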

For test [18] the target is unchanged. Nature of the test: Cholinergic receptor muscarinic 1 (CHRM1) small molecule agonists, cell-based qHTS assay (AID 1963589). Further: nearly all actives have a fitted effect of over 35% in size. A digest of the protocol:
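CHO cells stably expressing human CHRM1, seeded 18 h at 37 C/5% CO2, dye-loaded 1 h at 37 C, then given compound in agonist mode; intracellular calcium fluorescence read kinetically at 1 s intervals. Fifteen concentrations, three independent runs.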

Test [19] addresses 5-hydroxytryptamine receptor 2A (Homo sapiens) (UniProt P28223). The test can be described thus: 5-hydroxytryptamine receptor 2A (HTR2A) small molecule antagonists, cell-based qHTS assay (AID 1963586). Further: nearly all actives have a fitted effect of over 45% in size. In a few lines: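 Antagonist-mode intracellular calcium assay: DOI (4 nM) added after 5 min compound pre-incubation at room temperature to dye-loaded HTR2A-CHO cells. Fluorescence followed for 3 min, sampled every second.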

For test [20], the target named is KiSS-1 receptor (Homo sapiens) (UniProt Q969F8). Nature of the test: Human kisspeptin (KISS1R) small molecule agonists, calcium flux assay in KISS1R-HEK293 cells (AID 1920064; active means well fitted curve in the direction sought with a large enough effect in the repeat runs; an effect the other way counts as inactive or inconclusive). In a few lines: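 HEK293 cells stably expressing human KISS1R were plated 18 h at 37 °C, loaded with calcium dye for 1 h at 37 °C, then given compound by pin tool. Fluorescence (Ex/Em 480/540) was read kinetically for 3 min.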
A general note: A change in cytosolic calcium serves as a functional read-out for many receptors and channels.

Chain of Muscarinic acetylcholine receptor M1 (Homo sapiens) (P11229 whole entry, looked up): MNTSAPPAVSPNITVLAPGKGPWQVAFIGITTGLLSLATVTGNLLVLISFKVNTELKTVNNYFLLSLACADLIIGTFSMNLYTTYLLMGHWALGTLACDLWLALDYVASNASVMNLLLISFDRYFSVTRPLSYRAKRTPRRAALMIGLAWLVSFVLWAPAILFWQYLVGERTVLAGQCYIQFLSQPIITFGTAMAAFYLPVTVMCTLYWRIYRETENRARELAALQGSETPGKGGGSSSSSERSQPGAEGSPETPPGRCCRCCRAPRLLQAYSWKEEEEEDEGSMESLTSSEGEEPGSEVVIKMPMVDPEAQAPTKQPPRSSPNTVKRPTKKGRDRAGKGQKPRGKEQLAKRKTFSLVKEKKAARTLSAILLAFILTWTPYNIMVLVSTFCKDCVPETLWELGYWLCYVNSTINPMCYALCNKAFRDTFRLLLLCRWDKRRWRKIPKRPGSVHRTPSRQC
Chain of 5-hydroxytryptamine receptor 2A (Homo sapiens) (P28223 whole entry, looked up): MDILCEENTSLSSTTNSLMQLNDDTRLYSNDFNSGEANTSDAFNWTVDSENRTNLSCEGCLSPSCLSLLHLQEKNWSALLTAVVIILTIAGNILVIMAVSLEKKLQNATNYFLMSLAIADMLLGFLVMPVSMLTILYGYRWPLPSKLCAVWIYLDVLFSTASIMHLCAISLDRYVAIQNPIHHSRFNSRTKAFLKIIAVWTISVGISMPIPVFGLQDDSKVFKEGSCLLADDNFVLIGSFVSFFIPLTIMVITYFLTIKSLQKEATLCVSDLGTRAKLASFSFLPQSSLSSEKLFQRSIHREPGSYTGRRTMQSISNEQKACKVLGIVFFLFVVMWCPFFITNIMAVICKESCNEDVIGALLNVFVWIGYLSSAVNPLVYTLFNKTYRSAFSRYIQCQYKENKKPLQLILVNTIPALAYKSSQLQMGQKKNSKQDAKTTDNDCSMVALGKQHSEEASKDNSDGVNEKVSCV
Chain of KiSS-1 receptor (Homo sapiens) (Q969F8 whole entry, looked up): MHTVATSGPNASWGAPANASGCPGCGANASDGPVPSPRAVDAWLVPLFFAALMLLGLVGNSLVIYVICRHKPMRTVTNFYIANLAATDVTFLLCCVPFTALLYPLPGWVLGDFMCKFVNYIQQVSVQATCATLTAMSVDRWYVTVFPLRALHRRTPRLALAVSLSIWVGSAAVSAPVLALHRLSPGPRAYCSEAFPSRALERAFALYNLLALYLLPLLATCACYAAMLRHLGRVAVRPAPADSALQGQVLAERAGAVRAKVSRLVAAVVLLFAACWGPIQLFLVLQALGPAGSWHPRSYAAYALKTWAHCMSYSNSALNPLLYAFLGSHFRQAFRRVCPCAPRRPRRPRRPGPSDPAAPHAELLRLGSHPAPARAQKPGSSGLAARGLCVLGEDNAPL
Chain of D(2) dopamine receptor (Homo sapiens) (P14416 whole entry, looked up): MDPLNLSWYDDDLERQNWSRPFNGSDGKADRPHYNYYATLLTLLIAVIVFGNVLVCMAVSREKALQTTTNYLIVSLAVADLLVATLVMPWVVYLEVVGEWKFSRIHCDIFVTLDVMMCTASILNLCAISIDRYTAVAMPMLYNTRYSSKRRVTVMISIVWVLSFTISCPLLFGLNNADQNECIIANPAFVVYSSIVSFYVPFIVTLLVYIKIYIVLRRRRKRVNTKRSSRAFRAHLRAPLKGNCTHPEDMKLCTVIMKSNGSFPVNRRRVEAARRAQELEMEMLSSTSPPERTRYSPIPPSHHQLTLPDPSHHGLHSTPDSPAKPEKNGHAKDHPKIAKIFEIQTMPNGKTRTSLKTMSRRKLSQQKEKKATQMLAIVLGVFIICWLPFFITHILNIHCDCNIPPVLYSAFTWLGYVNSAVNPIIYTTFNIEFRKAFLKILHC
Chain of Beta-2 adrenergic receptor (Homo sapiens) (P07550 whole entry, looked up): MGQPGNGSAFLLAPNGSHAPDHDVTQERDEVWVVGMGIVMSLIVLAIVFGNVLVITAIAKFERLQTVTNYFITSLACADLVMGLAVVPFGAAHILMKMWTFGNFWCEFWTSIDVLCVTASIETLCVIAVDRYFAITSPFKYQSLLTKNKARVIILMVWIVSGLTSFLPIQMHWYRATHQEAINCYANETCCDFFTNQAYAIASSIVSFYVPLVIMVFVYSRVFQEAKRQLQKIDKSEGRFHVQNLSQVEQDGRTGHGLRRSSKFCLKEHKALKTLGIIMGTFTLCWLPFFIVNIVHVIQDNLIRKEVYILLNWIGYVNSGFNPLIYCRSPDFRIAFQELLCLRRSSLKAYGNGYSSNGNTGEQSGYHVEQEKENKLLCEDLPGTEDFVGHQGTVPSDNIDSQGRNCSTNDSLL

Turning to `CC1(C)S[C@@H]2[C@H](NC(=O)[C@H](N)c3ccccc3)C(=O)N2[C@H]1C(=O)O`, the Potency entry in test [1], in test [2], in test [3], in [4], in test [5] and in test [6] was “inactive” in each case. In addition, the Potency result in test [7], in [8], in test [9], in test [10], in test [11] and in [12] was “inactive” in each case. The Potency entry in test [13] and in test [14] was “inactive” throughout.
Consider `Cc1cccc(O)c1`, for which the Potency entry in test [1], in test [2], in test [3], in test [4], in [5] and in test [6] was “inactive” throughout. Also, the Potency result in test [7], in [8], in test [15], in test [16], in test [17] and in test [18] was “inactive” in each case. Further, the Potency result in [9], in test [10], in test [11], in test [13] and in test [14] was “inactive” each time.
Regarding `CC1=CC[C@H]2C[C@@H]1C2(C)C`, the Potency entry in [1], in test [2], in [3], in test [6], in [7] and in test [8] was “inactive” each time. Besides, the Potency result in [19], in [16], in test [17], in [18], in test [10] and in test [11] was “inactive” throughout. The Potency entry in test [13] and in test [14] was “inactive” each time.
With `NCCN1CCNCC1`, the Potency entry in test [1], in test [2], in [3], in test [4], in test [5] and in [6] was “inactive” each time. Further, the Potency entry in [7], in [15], in [19], in test [16], in [17] and in test [18] was “inactive” in each case. The Potency entry in [9], in test [10], in [11], in [12], in [13] and in [14] was “inactive” throughout.
Take `COC(=O)/C=C\C(=O)OC`: the Potency entry in [1], in test [2], in test [20], in test [3], in [4] and in test [5] was “inactive” in each case. Besides, the Potency result in [6], in [7], in test [8], in test [15], in test [19] and in test [16] was “inactive” throughout. Further, the Potency entry in test [17], in test [18], in test [9], in [10], in [11] and in test [12] was “inactive” throughout. The Potency entry in [13] and in test [14] was “inactive” in each case.
Consider `CCCCCCCCCCCCc1ccccc1`, for which the Potency entry in [1], in test [20], in test [3], in test [4], in test [5] and in [6] was “inactive” each time. The Potency entry in test [7], in test [8], in test [15], in test [19], in test [16] and in test [17] was “inactive” each time. Moreover, the Potency entry in [18], in [9], in [10], in test [11], in test [12] and in test [13] was “inactive” throughout. Also, in test [14], the Potency result was “inactive”. The Potency in test [2] is 61.2 µM (active) and inactive.
Regarding `CCc1cccc(C)c1N`, the Potency entry in test [1], in [2], in test [3], in test [4], in [6] and in [7] was “inactive” each time. Also, the Potency result in [8], in test [15], in test [19], in test [16], in test [17] and in [18] was “inactive” each time. Also, the Potency result in test [9], in [10], in test [11], in test [12], in [13] and in test [14] was “inactive” in each case.
Regarding `COc1ccc(NC(C)=O)cc1N`, the Potency result in test [1], in [2], in [3], in test [6], in test [7] and in test [8] was “inactive” throughout. For the same compound, the Potency entry in test [19], in test [17], in test [18], in test [10], in test [11] and in test [13] was “inactive” throughout. Also, the Potency entry in test [14] is “inactive”.

The values above are taken from PubChem BioAssay (Tox21).
